This is an account of results in PubChem BioAssay AID1259341 (Broad Institute, 2017).

The target in the assay is Caspase recruitment domain-containing protein 9 (Homo sapiens) + E3 ubiquitin-protein ligase TRIM62 (Homo sapiens) (UniProt Q9H257+Q9BVG3). The assay can be described thus: CARD9/TRIM62 protein interaction inhibitors – cell lysate, HEK293FT lysates, Luminex bead ELISA, primary screen (AID 1259341).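 Further: PE anti-Flag signal of Flag-CARD9 captured by myc-TRIM62 beads.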 As to conditions: PE fluorescence, active compounds read low, concentration not given here.
Chain of Caspase recruitment domain-containing protein 9 (Homo sapiens) + E3 ubiquitin-protein ligase TRIM62 (Homo sapiens) (Q9BVG3 whole entry, looked up, the tested form may be a part): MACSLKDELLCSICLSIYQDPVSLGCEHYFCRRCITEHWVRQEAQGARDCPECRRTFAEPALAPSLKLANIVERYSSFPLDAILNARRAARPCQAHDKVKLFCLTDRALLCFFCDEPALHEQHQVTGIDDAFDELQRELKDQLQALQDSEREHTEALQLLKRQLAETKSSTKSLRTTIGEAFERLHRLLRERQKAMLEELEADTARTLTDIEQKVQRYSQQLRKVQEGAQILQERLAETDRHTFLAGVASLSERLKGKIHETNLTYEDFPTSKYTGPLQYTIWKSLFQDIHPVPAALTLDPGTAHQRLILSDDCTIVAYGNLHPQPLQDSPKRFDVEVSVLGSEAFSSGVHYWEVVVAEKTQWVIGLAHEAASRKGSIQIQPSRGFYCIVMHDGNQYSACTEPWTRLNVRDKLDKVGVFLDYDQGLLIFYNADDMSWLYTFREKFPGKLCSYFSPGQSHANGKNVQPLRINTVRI
Chain of Caspase recruitment domain-containing protein 9 (Homo sapiens) + E3 ubiquitin-protein ligase TRIM62 (Homo sapiens) (Q9H257 whole entry, looked up, the tested form may be a part): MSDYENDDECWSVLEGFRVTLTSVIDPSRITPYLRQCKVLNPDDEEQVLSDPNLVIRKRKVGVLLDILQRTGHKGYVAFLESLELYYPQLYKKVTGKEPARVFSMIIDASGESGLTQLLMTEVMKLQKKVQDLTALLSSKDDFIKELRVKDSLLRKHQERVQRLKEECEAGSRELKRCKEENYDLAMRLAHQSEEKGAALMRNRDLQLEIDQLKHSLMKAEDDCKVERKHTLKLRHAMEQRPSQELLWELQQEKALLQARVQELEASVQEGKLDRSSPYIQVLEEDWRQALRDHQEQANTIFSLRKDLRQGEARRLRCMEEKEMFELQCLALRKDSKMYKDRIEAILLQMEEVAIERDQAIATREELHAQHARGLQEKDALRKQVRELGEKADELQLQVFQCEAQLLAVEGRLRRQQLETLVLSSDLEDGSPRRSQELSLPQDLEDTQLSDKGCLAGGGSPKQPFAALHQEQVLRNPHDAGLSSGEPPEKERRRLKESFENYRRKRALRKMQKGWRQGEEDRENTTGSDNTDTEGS

Structures are written as SMILES. Values without a mark were called inactive. The source made the active and inactive calls.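 How the source made its calls: active means activity change under -35% in any replicate well, with more than 20 beads read in that well; inactive means the rest.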

`CCc1nccn1CCC(=O)N1C[C@H](CO)C[C@H](CN2CCCC2)C1`: the activity change, negative = inhibition was 4.55%. Under `CC(C)(C)c1ccc(-c2nc(C#N)c(NCc3ccncc3)o2)cc1` stands 6.53%. In the case of `O=C(CCc1nc(-c2ccccc2)no1)NCC1CNCCOC1` (stereo unspecified) it was 18.6%; in that of `O=C(CN1CCN(c2ccccc2O)CC1)NC(=O)NC1CCCC1`, 2.28%. In the case of `COc1ccc(N2CC3=C(N2)c2ccccc2CC3)cc1` it was 25.5%; in that of `O=C(Nc1ccc2oc(-c3cccnc3)nc2c1)c1ccc2c(c1)OCCO2`, 4.18%.

As to `O=C(CN1CCOC1=O)N1CCC2(CCC(=O)N(CCCn3ccnc3)C2)CC1`, the activity change, negative = inhibition is -6.82%.

Regarding `Cc1ccc(C(=O)Nc2cnc(N3CCC(C(N)=O)(N4CCCCC4)CC3)c(C(=O)O)c2)cc1`, the activity change, negative = inhibition is -51.3% (active). As to `COc1ccc(-n2c(C)c3c(OC)cccc(=O)c3c2C)cc1`, the activity change, negative = inhibition was 3.94%. Take `O=C1NC(c2ccc(Br)cc2)Nc2sc3c(c21)CCC3` (stereo unspecified): the activity change, negative = inhibition is -3.86%.

For `N#Cc1c(-c2ccco2)cc(-c2ccccn2)nc1N`, the activity change, negative = inhibition was 1.52%. Regarding `Cc1cnc(C)c(N2CCN(C(=O)[C@H]3CC[C@@H](N)C3)CC2)n1`, the activity change, negative = inhibition is 2.01%. Under `Cc1ccc(-c2nc(C)sc2CC(=O)NCc2ccco2)cc1` stands -1.34%; under `Cc1sc2ncnc(SCc3ccco3)c2c1C`, -1.85%. In the case of `COc1ccc(S(=O)(=O)c2ccccc2)cc1NS(=O)(=O)c1cccc(C(=O)O)c1` it was -0.344%; in that of `c1ccc(-c2nc(-c3ccco3)n3ccccc23)cc1`, -5.09%; in that of `CC(CCc1ccco1)N(C)S(=O)(=O)c1ccc2[nH]c(=O)ccc2c1` (stereo unspecified), 3.38%. Take `Cc1ccc(-c2cc(C(=O)NCc3ccco3)c3ccccc3n2)o1`: the activity change, negative = inhibition was -2.28%.

Regarding `CC(C)=CCC(C#N)(CC=C(C)C)C(=O)O`, the activity change, negative = inhibition was 8.02%. Under `CC(=O)c1ccc(NC(=O)c2noc3c2CCC3)cc1` stands -2.31%; under `CC(=O)c1sc2nc(-c3ccco3)ccc2c1N`, -8.74%. Take `COc1cccc(NC(=O)CN(C)C(=O)c2cc3c(s2)CCC3)c1`: the activity change, negative = inhibition was -19.8%.

As to `CS(=O)(=O)c1ccc2ccn(O)c2c1`, the activity change, negative = inhibition was -9.61%.

As for `O=C(Nc1nccs1)c1cc(-c2ccco2)nc2ccccc12`, the activity change, negative = inhibition is -0.894%. Under `CCOc1ccc(-n2c3nc4ccccc4nc3c3c(=O)n(Cc4ccco4)cnc32)cc1` stands 6.8%; under `N#Cc1c(-c2ccco2)cc(-c2cccnc2)nc1N`, 0.372%; under `Cc1cncc(-c2ccc(S(N)(=O)=O)cc2F)c1`, -3.94%. In the case of `COc1ccc(Nc2nc(-c3nnc(-c4ccc(F)cc4)o3)nc3ccccc23)cc1Cl` it was -3.07%; in that of `CCn1ccnc1C1CCN(C(=O)CCn2c(C)nc3ccccc32)CC1`, -6.29%. In the case of `O=C(N/N=C/C=C/c1ccco1)c1cncc(Br)c1` it was -8.78%; in that of `Cc1ccc(-c2nn(-c3ccccc3)cc2CN(Cc2ccccc2)C(=O)CCC(=O)O)o1`, 7.87%; in that of `Nc1ccc(-c2cccc(CN3CCCC3)c2)cc1`, -3.56%. Consider `Cc1cccc2nc(CSCc3ccco3)cn12`, for which the activity change, negative = inhibition is -4.69%.

With `COc1ccc(CNC(=O)c2nc(Nc3ccc(C)cc3)c3ccccc3n2)cc1`, the activity change, negative = inhibition was -5.2%. As to `O=C(Nc1nnc(-c2ccco2)s1)c1ccccc1`, the activity change, negative = inhibition was 1.07%. In the case of `Cc1ccc(C)n1Nc1nc(O)cs1` it was 1.72%.
